The results in this text go back to PubChem BioAssay AID1209 (Sanford-Burnham Center for Chemical Genomics, 2008).

Screen size: about 190,000 compounds; about 810 (0.43%) were called active. Many of the other results were omitted from the sample, so actives are more common in it than they were. A number with no mark means an inactive call. No stated cut-off is given here; in the data, active means inhibition above about 50%; inactive means the rest.

Mannose-6-phosphate isomerase (Homo sapiens), sequence (P34949 whole entry, looked up): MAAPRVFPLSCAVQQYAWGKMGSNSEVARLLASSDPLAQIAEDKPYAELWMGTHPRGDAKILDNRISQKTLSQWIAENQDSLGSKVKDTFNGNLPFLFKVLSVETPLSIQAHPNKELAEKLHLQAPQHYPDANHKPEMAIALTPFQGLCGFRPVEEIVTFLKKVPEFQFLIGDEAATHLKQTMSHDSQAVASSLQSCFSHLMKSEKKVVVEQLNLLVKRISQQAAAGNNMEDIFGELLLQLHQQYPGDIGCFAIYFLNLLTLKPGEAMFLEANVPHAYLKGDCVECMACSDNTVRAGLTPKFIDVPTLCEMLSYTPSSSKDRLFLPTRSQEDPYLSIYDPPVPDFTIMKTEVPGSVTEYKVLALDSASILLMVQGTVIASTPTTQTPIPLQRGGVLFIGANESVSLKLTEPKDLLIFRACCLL

This test has as its target Mannose-6-phosphate isomerase (Homo sapiens) (UniProt P34949). Briefly: MPI enzyme activity inhibition – biochemical, fluorescence intensity, coupled assay, primary screen (AID 1209).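 Further: plate controls were DMSO vehicle for no effect and wells lacking substrate for full effect.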 As to conditions: purified PMI enzyme, at 20 µM, stronger effect = higher value.
As usually defined, the inhibition is the change of the read-out against control, counted positive when it falls. As for `NC(=S)N/N=C\c1c2ccccc2cc2ccccc12`, the inhibition is -64.6%.
`CCOc1cc(/C=N/O)ccc1OCc1ccc(F)cc1`: the inhibition was -0.3%.
With `Cc1cc(SCC(=O)N/N=C/c2ccc(O)c(O)c2O)c(C)cc1Br`, the inhibition was 79.9% (active).
As for `Cc1sc(/N=C/c2ccccc2O)c(C#N)c1C`, the inhibition is 0.9%.
As for `CC[n+]1ccc(C[n+]2ccccc2)c2ccccc21`, the figure is 96.8% (active); as for `O=C(CC(=O)c1cc(Cl)ccc1O)c1ccccc1`, 59.9% (active).
Turning to `COc1c(/C=N/Nc2ccc([N+](=O)[O-])cc2[N+](=O)[O-])c(C)nn1-c1ccccc1`, the inhibition was 8.9%.
`NC(=O)COC(=O)c1c2c(nc3ccccc13)CCCC2`: the inhibition was -8.6%.
For the molecule `CC(=O)c1ccc(N(C(=O)c2ccco2)C(C(=O)NC2CCCC2)c2ccc(N3CCOCC3)cc2)cc1` (centres undefined), the inhibition was 6.3%.
Regarding `Cc1cc(C)nc(SCc2nnc(SCC(=O)Nc3cc(C(F)(F)F)ccc3Cl)o2)n1`, the inhibition is 3%.
`COC(=O)C1=C(C(=O)OC)SC(=C2C(=S)C(C)(C)N(C(=O)CC(C)C)c3ccccc32)S1`: the inhibition was 38.8%.
As to `O=C(CSc1nnc(-c2c[nH]c3ccccc23)o1)c1ccc(-c2ccccc2)cc1`, the inhibition is 9%.
In the case of `CCN(CC)Cc1c(O)ccc2c(=O)c(-c3ccc4c(c3)OCCO4)coc12`, the inhibition is 5.6%.
To `Cc1nc([N+](=O)[O-])nn1C12CC3CC(CC(Cl)(C3)C1)C2` belongs 4.8%.
To `CCN(C(=O)c1cn(CC)c(=O)c2cc(OC)c(OC)cc12)c1ccccc1C` belongs 5.3%; to `O=C(NC(=S)Nc1cc(S(=O)(=O)N2CCOCC2)ccc1N1CCOCC1)C1CCCC1`, -1.5%; to `O=C(CSc1nccc(-c2ccc(Br)cc2)n1)NCCc1ccccc1`, 0.8%.
Turning to `CC(=O)C1=C(c2ccccc2)NC(=S)NC1c1ccc(O)c(O)c1` (centres undefined), the inhibition was 44.9%.
As for `COc1ccc(OC)c(-c2oc3ccccc3c(=O)c2O)c1`, the inhibition is -5.6%.
Take `CSC1=N/C(=C\c2cccc(F)c2)C(=O)S1`: the inhibition was -4.9%.
As to `O=C(/C=C/c1ccccc1)NCCN1CCOCC1`, the inhibition was 2.1%.
To `Cc1cc(N/N=C/c2ccc(Cl)cc2)nc(NCc2ccccc2)n1` belongs 21.7%; to `O=C(NNC(=S)Nc1ccc(Cl)cc1)c1cccs1`, -1.6%.
On to `Cn1cnnc1SCC(=O)Nc1ccccc1F`, for which the inhibition was -2%.
On to `CCn1cc(C(=O)OCC(=O)c2cc(C)n(-c3cccc(C(F)(F)F)c3)c2C)c(=O)c2ccc(C)nc21`, for which the inhibition was -6.6%.
Take `Cc1[nH]n(-c2ccccc2)c(=S)c1C=NCCCN=Cc1c(C)[nH]n(-c2ccccc2)c1=S`: the inhibition was -3.9%.
Regarding `Cc1ccc(NC(=O)Nc2c(C)n(C)n(-c3ccccc3)c2=O)cc1C`, the inhibition was -4%.
To `COC(=O)c1c(N2C(=O)CC(Sc3ccccc3C(=O)O)C2=O)sc(C)c1C` (centres undefined) belongs -16.2%.
For `CCc1c(C)sc(NC(=O)Cn2nc(C)c([N+](=O)[O-])c2C)c1C(N)=O`, the inhibition is 53.3% (active).
Consider `O=[N+]([O-])c1cccc(-c2noc(COc3ccccc3)n2)c1`, for which the inhibition was 57.3% (active).
To `O=C(O)CC(=O)Nc1ccccc1C(=O)O` belongs 0.5%; to `Cn1c(C(C#N)C(=O)Cc2cccc3ccccc23)nc2ccccc21` (centres undefined), -7.2%.
As to `S=c1[nH]c2cc(Cl)ccc2s1`, the inhibition is -15.2%.
Turning to `COc1ccc(NC(=O)CSc2nc3c(c(-c4cccs4)c2C#N)CN(C)CC3)cc1OC`, the inhibition is 59.8% (active).
Regarding `O=[N+]([O-])c1cc2c(cc1C=Nc1ccccc1)OCO2`, the inhibition is 55.1% (active).
Consider `CC1CC1C(=O)Nc1cc(S(=O)(=O)N2CCOCC2)ccc1N1CCCC1` (centres undefined), for which the inhibition was -3.9%.
As for `COCCN=C1Sc2nc3c(C)cccc3cc2CN1Cc1ccco1`, the figure is 51% (active).
Turning to `Cc1cc(C)cc(-n2cc(C(=O)O)c(=O)cc2C)c1`, the inhibition is 5.3%.
On to `COc1ccc(N(C)C(=O)Nc2ccc3c(c2)nnn3C)cc1`, for which the inhibition was 15.5%.
Regarding `O=C(CSc1ncnc2c1oc1ccccc12)OCc1ccccc1`, the inhibition is 22.9%.
Consider `COC(=O)c1c(-c2cccc(OC)c2)csc1N`, for which the inhibition is 30%.
Consider `COc1ccc2[nH]c(=O)c(CN(Cc3cccs3)C(=S)Nc3ccccc3)cc2c1`, for which the inhibition was 22.8%.
To `CCCCCCn1c(SCC(=O)OC)nc2c1c(=O)[nH]c(=O)n2C` belongs 54% (active).
To `COc1cccc(C(=O)OCC(=O)NCCc2ccccc2)c1OC` belongs -5.9%; to `COc1cc(CNc2ccc(N3CCCC3)cc2)ccc1OCc1ccccc1F`, 29.9%; to `C=CCn1c(=S)[nH]c2ccccc2c1=O`, 1.8%.
To `CCOC(=O)c1sc(NC(=O)CSc2nnc(Cc3ccccc3)o2)c(C(=O)OCC)c1C` belongs 4.9%; to `COc1ccc(CNC(=O)CCCNS(=O)(=O)c2cccc3nonc23)cc1`, 13%.
As for `CCc1c(O)cc2n(c1=O)-c1ccc(Cl)cc1C2(C)C`, the inhibition was 2.7%.
On to `Cc1ccc(C(=O)NCc2ccccc2)c(F)c1F`, for which the inhibition was 5.5%.
In the case of `Cc1ccc(NCc2ccccc2O)c(C)c1`, the inhibition was 2.8%.
As for `O=C(COC(=O)c1cccnc1Cl)NCC1CCCO1` (centres undefined), the figure is -1.2%.
For the molecule `N#CC1=C(N)Oc2n[nH]c(-c3cccs3)c2C1C1C=CCCC1` (centres undefined), the inhibition was 2.1%.
On to `O=C(C1CCCC1)N1CCC(CO)(Cc2ccccc2Cl)CC1`, for which the inhibition was 0.9%.
In the case of `N#Cc1c(NCCN)nc(NCc2ccccc2)c2c1CCN(Cc1ccccc1)C2`, the inhibition was 17.8%.
Consider `O=C(CSc1nc2c(sc3ccccc32)c(=O)n1Cc1ccccc1)NCC1CCCO1` (centres undefined), for which the inhibition was 15.3%.
On to `C=CCOc1c(Cl)cc(CNc2ccc(C)c(Cl)c2)cc1OC`, for which the inhibition was 13.1%.
With `COc1ccc(N2C(=O)CN(Cc3cc(OC)c(OC)c(OC)c3)C2=S)cc1`, the inhibition is -2.4%.
In the case of `Cc1ccc(NC(=O)CSc2nnc(C)n2-c2ccccc2)cc1`, the inhibition was -1.7%.
Turning to `N#CCSCC(=O)Nc1ccccc1`, the inhibition was 7.9%.
For the molecule `CC(O)[C@@H](C(=O)N1CCNCC1)n1cc(CCCCN)nn1` (some centres undefined), the inhibition was 4%.
Regarding `COc1ccc(OC)c(N=C(N)N=C(N)N)c1`, the inhibition is 2.9%.
In the case of `C=CCN(CC=C)C(=O)Nc1ccc2nc(C)sc2c1`, the inhibition was 8.1%.
To `Cc1cccc(Nc2ncnc3c2cnn3C)c1` belongs 10.3%.
To `C=CCNc1nc(NCc2ccccc2)c(C#N)c2c1CN(C)CC2` belongs 54.4% (active).
Turning to `Cc1cc(O)c2c(c1)C(O)(C1OC(CO)C(O)C(O)C1O)c1cccc(O)c1C2=O` (centres undefined), the inhibition was 2%.
To `CCOC(=O)c1c(N)sc(C(=O)OCCOC)c1C` belongs 51% (active); to `CC1(C)C(=O)C2(CCCCC2)C(=O)OC1c1cccn1-c1ccc([N+](=O)[O-])cc1` (centres undefined), 2.5%.
As for `CCOC(=O)Cc1csc(NC(=O)Nc2cccc(Cl)c2)n1`, the inhibition was -0.4%.
Consider `COc1ccc(CNc2nc(-c3cccnc3)nn2C(=O)C(C)C)cc1`, for which the inhibition is 1.5%.
As for `Fc1ccc(NC(=S)Nc2cccc3cnccc23)cc1`, the inhibition was 10.9%.
As to `CSc1ccc(-c2nc(O)c3cnccn23)cc1`, the inhibition was -16.4%.
For the molecule `COC(=O)c1ccc(OC(=O)c2ccco2)cc1`, the inhibition is -5%.
For `Cc1ccc(S(=O)(=O)NCc2ccc(/C=C(/C#N)C(=O)NCc3ccccc3)o2)cc1`, the inhibition was 58.4% (active).
Regarding `Cc1ccc(N=C2CSC(=O)N2)cc1`, the inhibition is 8.6%.
With `COc1cc(C(=O)OCC(=O)N(C)C)cc(NC(=O)c2ccco2)c1OC`, the inhibition is 5.7%.
Take `Cc1ccccc1C(=O)c1c[nH]c(C(=O)N2CCN(c3ccccc3F)CC2)c1`: the inhibition is 7.5%.
In the case of `CCN(CC)C(=S)SC1=CCS(=O)(=O)C1`, the inhibition was 102% (active).
Regarding `CCOC(=O)c1c(NC(=S)Nc2ccc(Cl)cc2)sc(C)c1C`, the inhibition is -3.5%.
In the case of `CCN1C(=O)S/C(=C/c2ccc(Sc3nc4ccccc4[nH]3)o2)C1=O`, the inhibition was 56.4% (active).
To `O=C(CSc1ncn[nH]1)Nc1ccc(Br)cc1F` belongs 6%; to `COC(=O)c1cc(O)c(O)c(O)c1`, 34%; to `Cc1cc2c(cc1C)CSC(c1c(O)ccc3ccccc13)SC2`, 21.9%.
`Cc1ccc2oc(-c3ccccc3C(=O)O)cc(=O)c2c1`: the inhibition is -3.3%.
Take `COc1ccccc1C1=Nn2c(COc3ccccc3)nnc2SC1`: the inhibition was 67.8% (active).
With `CCCC(=O)n1nc(-c2cccnc2)nc1NCc1ccccc1`, the inhibition was 3.3%.
In the case of `CCCCCCC1CC(=O)NC(=S)N1` (centres undefined), the inhibition was 4.8%.
As for `O=C1/C(=C/c2cccnc2)SC(=NCc2ccccc2)N1Cc1ccccc1`, the figure is 7.3%.
As for `Cc1nn(-c2ccccc2)c(Cl)c1C(=O)Nc1ccc(N2CCOCC2)cc1`, the inhibition was -17.1%.
Consider `O=C(CSc1nnc(-c2ccccc2F)o1)OCc1ccccc1`, for which the inhibition was -0.7%.
As for `CN1CCN(C(c2cccnc2)c2ccc3cccnc3c2O)CC1` (centres undefined), the inhibition is 39.6%.
As for `CCS(=O)(=O)c1ccc(O)c(NC(=O)COc2ccc(OC)cc2)c1`, the figure is 9.9%.
As to `CCC(C)c1ccccc1NC(=O)Cc1coc2cc3c(cc12)CCC3` (centres undefined), the inhibition is 19.4%.
In the case of `NS(=O)(=O)c1ccc(CNC(=S)NCc2ccc(Cl)cc2)cc1`, the inhibition was 6.3%.
